# Compounds without any hit were thinned out: in the full panel of roughly 83,000, 20% have a hit.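 48-hour exposure, single concentration, 96-well plates; percent growth endpoint where 0 means no net growth. Active: below 10.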 A number with no mark means an inactive call. The source made the active and inactive calls.
# Tests used:
# Test in all cases: NCI-60 one-dose screen, 48 h (100 = growth as untreated, 0 = no growth, -100 = all killed)
# SK-MEL-2 melanoma = details: 10 µM unless noted
# EKVX NSCLC = details: 10 µM unless noted
# SN12C renal = details: 10 µM unless noted
# UO-31 renal = details: 10 µM unless noted
# TK-10 renal = details: 10 µM unless noted
# ACHN renal = details: 10 µM unless noted
# CAKI-1 renal = details: 10 µM unless noted
# A498 renal = details: 10 µM
# HL-60(TB) leukemia = details: 10 µM unless noted
# CCRF-CEM leukemia = details: 10 µM unless noted
# MOLT-4 leukemia = details: 10 µM unless noted
# SR leukemia = details: 10 µM unless noted
# RPMI-8226 leukemia = details: 10 µM unless noted
# OVCAR-8 ovarian = details: 10 µM unless noted
# OVCAR-5 ovarian = details: 10 µM unless noted
# OVCAR-4 ovarian = details: 10 µM unless noted
# SK-OV-3 ovarian = details: 10 µM unless noted
# IGROV1 ovarian = details: 10 µM unless noted
# OVCAR-3 ovarian = details: 10 µM unless noted
# HS 578T breast = details: 10 µM unless noted
Structure (SMILES),growth (SK-MEL-2 melanoma),growth (EKVX NSCLC),growth (SN12C renal),growth (UO-31 renal),growth (TK-10 renal),growth (ACHN renal),growth (CAKI-1 renal),growth (A498 renal),growth (HL-60(TB) leukemia),growth (CCRF-CEM leukemia),growth (MOLT-4 leukemia),growth (SR leukemia),growth (RPMI-8226 leukemia),growth (OVCAR-8 ovarian),growth (OVCAR-5 ovarian),growth (OVCAR-4 ovarian),growth (SK-OV-3 ovarian),growth (IGROV1 ovarian),growth (OVCAR-3 ovarian),growth (HS 578T breast)
O=C1N[C@@H]2[C@@H](O)[C@@H](O)[C@H](O)C[C@H]2c2cc3c(c(O)c21)OCO3,-63.6% (active),-26.3% (active),-18.4% (active),-31% (active),-12.6% (active),-45.5% (active),-7.77% (active),-53.4% (active),-37.8% (active),2.84% (active),-6.14% (active),6.14% (active),-24.2% (active),-7.71% (active),-13.4% (active),-23.7% (active),-11.2% (active),-7.85% (active),-10.8% (active),-14.2% (active)
O=P(Oc1ccc(Cl)cc1)(N1CC1)N1CC1,102%,101%,86.7%,61.1%,104%,25%,5.92% (active),97.4%,96%,82.5%,84.8%,77.8%,88.6%,89.3%,117%,97.3%,104%,89.1%,109%,103%
COC(C(=O)[C@@H](O)[C@@H](C)O)[C@@H]1Cc2cc3cc(O[C@H]4C[C@@H](O[C@H]5C[C@@H](O)[C@H](O)C(C)O5)[C@H](O)C(C)O4)c(C)c(O)c3c(O)c2C(=O)[C@H]1O[C@H]1C[C@@H](O[C@H]2C[C@@H](O[C@H]3C[C@@H](O)[C@@H](O)C(C)O3)[C@@H](O)C(C)O2)[C@H](O)C(C)O1 (stereo not given in full),-61.3% (active),24.4%,7.47% (active),-3.24% (active),12.1%,0.535% (active),12.6%,-39.9% (active),30.5%,29.4%,23.9%,14.3%,9.15% (active),2.92% (active),13.7%,25.2%,25.5%,18.2%,4.91% (active),14.5%
COc1ccc(/C=C\c2cc(OC)c(OC)c(OC)c2)cc1OCC(=O)Nc1nc2ccc(F)cc2s1,68.8%,57.7%,42.4%,0.455% (active),17.5%,25%,16.9%,29.5%,33.7%,40.4%,12.5%,13.8%,48.3%,29.2%,92.4%,51.1%,61.2%,17%,48.2%,33.8%
O=C1C2C(C(=O)[N]1[Hg][c]1ccccc1)C1(Cl)C(Cl)=C(Cl)C2(Cl)C1(Cl)Cl (stereo not given),50.8%,-7.36% (active),-71.7% (active),-77.1% (active),-95.9% (active),-98.5% (active),-87.5% (active),32.8%,-18.4% (active),-23.8% (active),-2.76% (active),-23.6% (active),-40.8% (active),-47.4% (active),73%,5.55% (active),62.1%,-39.3% (active),-85.5% (active),-14.1% (active)
COc1ccc(S(=O)(=O)N(Cc2ccc3c(c2)C=CC(C)(C)O3)c2ccccc2)cc1OC,97.1%,58.1%,95.9%,67.4%,102%,61.3%,61.7%,77.8%,70.6%,72%,74.4%,75.9%,46.2%,79.9%,103%,70.6%,90.7%,75.6%,74.3%,91.1%
Clc1cccc(NCOOC2(OOCNc3cccc(Cl)c3)CCCCCC2)c1,92.4%,89%,95.4%,-47.3% (active),92.2%,80.5%,36%,98.8%,78.8%,80.2%,92.7%,5.27% (active),91.9%,93.9%,96.6%,97.4%,105%,7.21% (active),97.1%,102%
COC(=O)[C@@H](C)C[C@H](Cc1ccccc1)NC(=O)c1csc([C@@H](C[C@H](C(C)C)N(C)C(=O)[C@@H](NC(=O)C23CC(NC(C)=O)(C2)C3)C2CC2)OC(C)=O)n1,49%,78.8%,51.7%,95.4%,77.1%,96.2%,95.3%,48.3%,-17.2% (active),9.99% (active),57.4%,29.1%,12%,69.1%,103%,77.7%,78.9%,49.4%,-7.77% (active),7.48% (active)
O=C(CC1(O)C(=O)N(Cc2ccccc2)c2ccccc21)c1ccc(C(=O)NCC2CCC3(CC2)OOC2(CCCCC2)OO3)cc1 (stereo not given),6.18% (active),-63.3% (active),-60.9% (active),-81.2% (active),-93.2% (active),-87.7% (active),-90.4% (active),-88.7% (active),-67.4% (active),-41.2% (active),-49.9% (active),-49.3% (active),-26.7% (active),-14.8% (active),21%,-36.6% (active),54.3%,-41.8% (active),-82.4% (active),-6.26% (active)
C=CC[Se]C(=O)c1ccccc1OC(C)=O,37.2%,-30.8% (active),-18.4% (active),-53.5% (active),12.5%,-26.6% (active),-9.51% (active),-3.97% (active),-45.7% (active),5.37% (active),14.7%,6.08% (active),-22.8% (active),-12.8% (active),-32.1% (active),-36% (active),-28.8% (active),18.1%,2.36% (active),-8.17% (active)
COc1ccc(C/C(C)=C(\c2ccc(OCCN3CCOCC3)cc2)c2ccc(OC(=O)Cc3ccccc3)cc2)cc1,-80.6% (active),17.9%,-73.7% (active),-84.6% (active),-46.1% (active),-3.31% (active),7.71% (active),-90.5% (active),-59.3% (active),-13.7% (active),-14.5% (active),-38.2% (active),-42.4% (active),-1.48% (active),3.16% (active),4% (active),0.737% (active),1.9% (active),-93.4% (active),-42.1% (active)
CC[S][Hg][Cl],105%,106%,105%,87.9%,115%,101%,89.7%,115%,113%,93.4%,109%,98.1%,114%,102%,116%,122%,110%,112%,109%,106%
Clc1ccc(CO/N=C(\Cn2ccnc2)c2ccc(Cl)cc2Cl)c(Cl)c1,-48% (active),6.63% (active),2.12% (active),-3% (active),-1.82% (active),6.26% (active),1.17% (active),-5.95% (active),-23% (active),-13.1% (active),-4.84% (active),-13.7% (active),-3.32% (active),9.94% (active),15.8%,20.7%,101%,6.54% (active),-60.1% (active),-4.93% (active)
O=C1NC(=O)C(=Cc2cccn2CCCCCn2c3ccccc3c(=O)c3ccccc32)C(=O)N1,107%,105%,106%,79.4%,101%,105%,103%,104%,92.2%,100%,93.3%,86.7%,92%,102%,101%,99.8%,108%,99.4%,105%,106%
Cc1ccccc1NC(=NCCCN1CC1)Nc1ccccc1C,114%,96.8%,92.1%,73.3%,99.7%,90.1%,77.5%,91.7%,95.9%,89.7%,70.8%,69.7%,95.2%,82.6%,123%,88.9%,79.9%,82%,90.4%,97.4%
